Data reported in PubChem BioAssay (NCI).
Compounds without any hit were thinned out: in the full panel of roughly 83,000, 20% have a hit.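 Results are percent growth after 48 hours of single-concentration exposure. 100 means growth as in untreated cells, lower positive values show inhibition; negative values down to -100 show cell death.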 Calls of active or inactive are those of the source.

test system: UACC-62 melanoma; test: NCI-60 one-dose screen, 48 h (100 = growth as untreated, 0 = no growth, -100 = all killed); conditions: 10 µM unless noted
Procedure: Growth inhibition of the UACC-62 human tumor cell line is measured as a screen for anti-cancer activity. Cells are grown in 96 well plates and exposed to the test compound for 48 hours. Compounds are tested at a single concentration, which is 10^-5 M for most compounds. The reported endpoint is percent growth (GI% or GIPRCNT), where numbers from 0 - 100% represent growth inhibition, and numbers from -100% - 0 represent cell death. For example, a value of 40 represents 60% growth inhibition. A value of 0 means no net growth occurred over the course of the experiment. A value of -40 indicates 40% of cells at the beginning of the experiment died by the end of the experiment. A value of -100 means all cells are dead at the end of the experiment.
NCI-60 Human Tumor Cell Lines Screen was performed using the standard one-dose NCI protocol, which is described in more detail at https://dtp.cancer.gov/discovery_development/nci-60/default.htm.
Compounds with GIPRCNT values below 10 were considered active. Activity score was based on GIPRCNT using the following formula: […]
Score is 0 for GIPRCNT values of 100 or above, 50 for GIPRCNT values of 0, and 100 for GIPRCNT values of -100.

SMILES	growth
Cc1c2c(cc[n+]1Cc1ccccc1)c1ccc(OCC3CCCCC3)cc1n2CC1CCCCC1	-94% (active)
Fc1ccc(-n2cc(COc3ncnc4sc5c(c34)CCCC5)nn2)cc1Cl	92.2% (inactive)
CN(Cc1ccccc1)c1nc(Cl)c(C2CC(c3ccc(Cl)cc3)=Cc3[nH][nH]c(=O)c32)s1 (stereo not given)	89% (inactive)
COc1ccc(CNCCN2C(=O)c3ccc4c5c(ccc(c35)C2=O)C(=O)N(CCNCc2ccc(OC)cc2)C4=O)cc1	-84.4% (active)
BrC(Br)(Br)c1cnc2ccccc2n1	61.4% (inactive)
CC1(C)CCCN1CCCN1c2ccccc2Sc2ccc(Cl)cc21	75.6% (inactive)
Cc1ccc(-c2csc(/N=C3\C(=O)Nc4ccccc43)n2)cc1	0.615% (active)
CCSc1ccc2c(c1)N(CCCN1CCN(C)CC1)c1ccccc1S2	-43% (active)
N#C/C(=C\c1ccc(Br)cc1)n1nnc2cccc(F)c21	22.7% (inactive)
CN1CCN(Cc2ccc(NC(=O)c3cncc(C#Cc4cnccc4C(F)(F)F)c3)cc2C(F)(F)F)CC1	89.9% (inactive)
COc1ccc(C(O)c2cc3c(N)c(C(=O)Nc4cccc(Br)c4C)sc3nc2C)cc1 (stereo not given)	27.2% (inactive)
COc1cc(-c2nc3sccn3c2-c2ccnc(NCCNS(=O)(=O)c3ccc(F)cc3)n2)ccc1F	-65.2% (active)
Cc1nc2sc(C(=O)Nc3ccccc3)c(N)c2cc1C(=O)c1ccc(C(F)(F)F)cc1	95.3% (inactive)
CN(C)C(=O)c1cc2cnc(Nc3ccc(-c4csc5c(=O)cc(N6CCOCC6)oc45)cc3)nc2n1C1CCCC1	-69.6% (active)
C=C1C(=O)O[C@H]2[C@H]1CC/C(CNC(=O)/C=C/c1ccc(Br)cc1)=C\CC[C@@]1(C)O[C@@H]21	-93.5% (active)
CCNC(=S)NNC(=O)c1cc2ccc1CCc1ccc(cc1)CC2	93.4% (inactive)
CNC(=O)Nc1ccc(-c2nc(N3CCOCC3)nc3c2cnn3C2CCOCC2)cc1	-39.6% (active)
CCCCCCOc1ccc(C(=N)N(CCCC)CCCC)c2ccccc12	-86% (active)
O=C1C(=O)c2c(nc3ncccn23)-c2ccccc21	-92.8% (active)
COc1cccc(NC(=O)c2cccc(-c3cc(=O)c4c(OC)c(OC)c(OC)cc4o3)c2)c1	62.1% (inactive)

SMILES	growth
COc1ccc2c(c1)c(CC(=O)NCCOCCOCC(=O)Nc1ccc(OC)c(C(N)=O)c1O)c(C)n2C(=O)c1ccc(Cl)cc1	98.8% (inactive)
C/C(=C(/c1ccccc1)c1ccc(OCC(O)CNCCN2CCOCC2)cc1)c1ccccc1 (stereo not given)	62.8% (inactive)
CCOc1cc(CNc2ccc(N3CCOCC3)c(C(=O)O)c2)ccc1OC	90.3% (inactive)
COc1cccc(CCC(=O)c2cc3c(N)c(C(=O)Nc4ccccc4)sc3nc2C)c1	28.3% (inactive)
Cc1[nH]n(C(=O)c2ccncc2)c(=O)c1N=Nc1ccc(F)c(Cl)c1	106% (inactive)
O=C1Nc2c(ccc(Cl)c2Cl)/C1=C/c1ccc([N+](=O)[O-])cc1	102% (inactive)
CO[C@@H]1[C@H](N(C)C(=O)c2ccccc2)C[C@@H]2O[C@]1(C)n1c3ccccc3c3c4c(c5c6ccccc6n2c5c31)C(=O)NC4=O	34.1% (inactive)
CCN(CC)CCCC(C)Nc1cc(-c2cccc(OC(F)(F)F)c2)nc2ccc(N3CCCC3)cc12 (stereo not given)	-86.5% (active)
O=C(Nc1cccc(Cl)c1)c1cc(Cl)ccc1O	0.352% (active)
O=S(=O)(NCCNc1nccc(-c2c(-c3ccc(F)c(O)c3)nc3occn23)n1)c1ccccc1	6.23% (active)
O=C(NCCN1CCOCC1)OCc1nc2nc(Cl)nc(N3CCOCC3)c2[nH]1	35.1% (inactive)
Cc1nn(-c2ccccc2)c(N2CCOCC2)c1/C=N/N=c1\sc2ccccc2n1C	71.1% (inactive)
Clc1ccc(C2CC(c3cccc(Nc4ccncc4)c3)=NN2c2cc(Cl)cc(Cl)c2)cc1 (stereo not given)	101% (inactive)
CCNNC(=O)[C@@H]1[C@H](c2cc(OC)c(OC)c(OC)c2)c2cc3c(cc2[C@H](O)[C@H]1CO)OCO3	50% (inactive)
O=C1CCC(NC(=S)Nc2ccccc2)N1 (stereo not given)	99.9% (inactive)
CSc1nnc2c(=O)n(C)c(=O)n(C)c2n1	95.8% (inactive)
COc1cc(COC(=O)CCCCC[P+](c2ccccc2)(c2ccccc2)c2ccccc2)c(OC)c2c1OCO2	46.9% (inactive)
COc1cc(/C=C2\C(=O)N(Cc3ccc(Cl)cc3)c3ccccc32)cc(OC)c1OC	22.2% (inactive)
COc1cccc2cc(-c3cc4ccccc4[nH]3)/c(=N/C(=S)Nc3ccc(C)cc3)oc12	65.7% (inactive)
COc1ccncc1C#Cc1cncc(C(=O)Nc2ccc(CN3CCN(C)CC3)c(C(F)(F)F)c2)c1	26.4% (inactive)
